Screening data (PubChem)
Rows were chosen to be rich in hits. Some 3.7% of all compounds tested hit in one or more screens of this group.
Sm TGR block: blocks Schistosoma mansoni thioredoxin glutathione reductase; Q962Y6; purified TGR, DTNB reduction, TNB absorbance 405 nm; Potency, µM (series often up to 114 µM), inactives show at the top dose activity change, negative = inhibition, most hits filed as inhibitors; 360,000 tested, 3% active; AID 485364; further: nearly all actives have a fitted effect of over 60% in size
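Kinetic colorimetric format: TGR-catalysed, NADPH-driven DTNB reduction monitored via TNB absorbance. Enzyme dispensed at 20 nM; compound exposure 15 min at room temperature before reaction start.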
FMDV antiviral: antivirals against foot and mouth disease virus; FMDV antiviral cell-based qHTS; Potency, µM (top dose mostly 57.9 µM), for inactives: at the highest dose activity change, negative = inhibition, actives largely listed as inhibitors; 410,000 tested, 1.2% active; calls by dose curve; tested in HEK293T cells; further: read-out not given here; nearly all actives have a fitted effect of over 45% in size
TbPYK inhibitor: inhibitors of Trypanosoma brucei pyruvate kinase | Q57TT1 | TbPYK enzyme, Kinase-Glo Plus ATP luminescence, 45 min | Potency, µM (titrated, usually from 76.8 µM), for inactives: at the top dose activity, negative = inhibition, actives largely listed as inhibitors | 410,000 tested, 0.12% active; further: nearly all actives have a fitted effect of over 50% in size
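Luminescent Kinase-Glo Plus end-point after 45 min room-temperature reaction of T. brucei pyruvate kinase started with 130 uM ADP (final). Buffer TEA 50 mM pH 7.2 with KCl, MgCl2, BSA, Tween-20; titration-based qHTS with fitted concentration-effect curves.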
RE007 growth inh: less growth of the S. pombe RE007 Vpr strain. S. pombe RE007 Vpr strain, BacTiter-Glo ATP luminescence, 24 h. 360,000 tested, 0.21% active. Potency, µM (highest dose often 92.2 µM), for inactives: at the highest dose activity change, negative = less growth, usual class: inhibitors; active means well fitted falling curve with a large enough effect; inconclusive means small, poorly fitted or top-dose-only effect; inactive means no such curve, though single readings can be large or run the other way; further: nearly all actives have a fitted effect of over 50% in size
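Fission yeast RE007 carrying one integrated HIV-1 vpr copy, seeded at OD 0.01 in PMG+AL medium with 23 nL pinned compound. Grown 24 h at 30 degrees; viability read by BacTiter-Glo luminescence after 5 min.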
* = called active by the depositor; ? = inconclusive; . = no result shown; [ ] = another dose, or the depositor's remark. Unless noted, the call rests on the fitted dose curve; in most records, active means well fitted curve in the direction sought with a large enough effect; inconclusive means small, poorly fitted or top-dose-only effect, or another doubt; inactive means no such curve, though single readings can be large; an effect the other way counts as inactive or inconclusive. On the % scale 0 is the no-effect control and ±100 the full control effect; potency means the concentration at half of the fitted maximal effect.

SMILES	Sm TGR block	FMDV antiviral	TbPYK inhibitor	RE007 growth inh
COc1cc(=O)n2c(c1C(=O)NCc1nonc1C)CCN(Cc1c[nH]c3ccccc13)CC2	.	-5%	.	.
COc1ccc(N2C(=O)C3CC(C)=C(C)CC3C2=O)c(OC)c1 (stereo not drawn)	3%	-22%	-1%	-6%
COCCn1c(C)c(C)c(S(=O)(=O)c2ccccc2)c1N	1µM*	-4%	-8%	10%
CC1Cc2c([nH]c3ccccc23)C2c3ccccc3CN12 (stereo not drawn)	22µM*	7%	-6%	-7%
CN(C)c1ccc(NC2=C(Cl)C(=O)c3ccccc3C2=O)cc1	8.9µM*	?	?	?
COCCn1c(C)cc(O)c(C(c2ccccc2)N2CCC(C)CC2)c1=O (stereo not drawn)	22µM*	-10%	2%	.
O=C(CSc1ccccc1Cl)N1CCC(c2nc3ccccc3s2)CC1	7%	35µM*	7%	11%
O=S(=O)(c1ccc(F)cc1)c1nc(-c2ccco2)oc1Nc1ccccc1	4%	54%	7%	-14%
O=C(Nc1ccc(C(=O)OCc2cc(=O)n3c4c(sc3n2)CCCC4)cc1)c1ccc(F)cc1	-2%	-5%	4%	.
CSc1ccc(CN(C)C(=O)c2cc(=O)[nH]c3ccccc23)cc1	1%	2.8µM*	6%	0%
O=C(NC(c1ccccc1)c1ccccc1)c1ccc(Br)o1	-2%	5%	1%	-1%
CCOC(=O)C1CCN(C(c2cccnc2)c2c(NC(=O)c3ccco3)sc(C)c2C)CC1 (stereo not drawn)	7.9µM*	25µM*	-6%	9%
CNc1ncncc1-c1ccccc1OC	.	-3%	.	.
O=C(Cc1ccccc1)Nc1cccc(N2CCCC2)c1	32µM*	17%	-2%	?
CCCn1c(CC)nc([N+](=O)[O-])c1Sc1ccc(C)cc1	-32%	?	-10%	12%
Cc1ccc(CNC(=O)c2sc3nc4n(c(=O)c3c2C)CCCC4)cc1	56µM*	14%	-2%	.
COc1cccc(/C=C/C2=CC(C)(C)NC(=S)N2)c1	.	18%	-4%	8%
CCn1cnc2c(Nc3cccc(Cl)c3)nc(C#N)nc21	-23%	3%	1%	.
CCCOc1ccc(C2C(C(=O)/C=C/c3ccco3)=C(O)C(=O)N2CCN2CCOCC2)cc1OC (stereo not drawn)	8.9µM*	6%	-16%	8%
COc1ccc(Br)cc1/C=N/Nc1cccc(C(=O)O)c1	-2%	36%	4%	4%
CC(=O)Nc1cc(Br)ccc1O	0%	-12%	-5%	3%
COc1cc2c(cc1OC)CN(C(=O)c1ccccc1C(=O)O)CC2	79µM*	-3%	-15%	-7%
CCOC(=O)/C(=C\c1ccc(Cl)cc1)c1nc2sc(C)c(C)c2c(=O)[nH]1	?	10µM*	-33%	12%
COc1cc2c(cc1OC)C(COc1ccc3c(C)cc(=O)oc3c1)N(C(=O)c1ccccc1C)CC2 (stereo not drawn)	-9%	-28%	0%	.
C/C=C(\C)C(=O)N[C@@H](C)CN1C2=NC[C@H](C(C)C)N2C[C@H]1Cc1ccc(OC)cc1	5.6µM*	-9%	0%	-13%
SMILES	Sm TGR block	FMDV antiviral	TbPYK inhibitor	RE007 growth inh
COc1ccccc1C(=O)NC(=S)Nc1cccc2cc(O)ccc12	.	1%	2%	-8%
Cc1ccn(CCC(=O)NCC2Cc3cc(Cl)cc(-c4ccc5[nH]ccc5c4)c3O2)n1 (stereo not drawn)	.	-2%	.	.
COc1ccc(S(=O)(=O)n2nc(OC(C)=O)cc2N)cc1	25µM*	-19%	-21%	-9%
CCn1c(SCC(=O)NCc2ccco2)nnc1C1CCCC1	40µM*	-15%	3%	-14%
COC1C(OC(=O)/C=C/C=C/C=C/C=C/C(=O)O)CCC2(CO2)C1C1(C)OC1CC=C(C)C (stereo not drawn)	.	.	-5%	.
Cc1ccc(NC(=O)c2ccc3c(c2)OCCO3)cc1C	2%	13µM*	0%	-23%
O=C(Cn1ncc2c1-c1ccccc1OC2)N1CCN(c2ccccc2F)CC1	-13%	?	-9%	.
COc1cc(-c2c(C#N)c(N)nc3c2CCCC3)ccc1O	20µM*	?	?	-15%
O=C(O)c1cccc(NC(=S)NC(=O)c2ccncc2)c1	32µM*	-12%	-5%	-10%
O=C(CSc1ccc(Cl)cc1)Nc1ccc(N2CCN(C(=O)c3ccco3)CC2)cc1	-4%	20µM*	-9%	4%
COc1ccccc1N1CCN(Cc2ccc(O)c3ncccc23)CC1	50µM*	?	-3%	?
Cc1cccc(N2C(=O)/C(=C/c3ccc(N4CCN(C)CC4)o3)C(=O)NC2=S)c1C	-25%	-17%	-19%	-9%
COc1ccc(CCNC(=O)c2ccc3nc(Cc4ccccc4)oc3c2)cc1OC	9%	?	10%	.
CCN(CC)S(=O)(=O)c1ccc(NC(=S)Nc2ccccc2)cc1	?	23%	-1%	8%
CCc1ccc(C(=O)Cn2ncc(Cl)c(Cl)c2=O)cc1	?	?	-6%	6%
COc1ccc(CNC(=O)C(=O)NCC(c2ccco2)S(=O)(=O)c2ccc(Cl)cc2)cc1 (stereo not drawn)	11µM*	?	5%	.
O=C(N/N=C/CCc1ccccc1)c1ccc(CN2c3cccc4cccc(c34)S2(=O)=O)cc1	4%	40µM*	-12%	-10%
COc1ccc(Cl)cc1NC(=O)c1nn(-c2ccc(C)cc2)c(=O)n(C)c1=O	1%	-26%	-6%	.
O=C1C(=Cc2ccc(Br)o2)C(=O)c2ccccc21	11µM*	-9%	-12%	-20%
COc1ccc(-c2cc(OC)c3c(C)oc(C)c3c(=O)c2)cc1OC	50µM*	-8%	-16%	-9%
CCOc1ccc(OCC)c(NC(=O)CC(C)n2nc(C)cc2C)c1 (stereo not drawn)	52%	-24%	-6%	.
COCCN1CCN(C(=O)c2cnn(-c3nccc(-c4ccco4)n3)c2C2CC2)CC1	.	5%	.	.
CC(=O)N(Cc1ccc(F)cc1)C1=C(NCc2ccccc2)C(=O)c2ccccc2C1=O	-12%	35µM*	-2%	7.1µM*
CCC(C)(C)c1ccc(OCCCC[n+]2cccc(C)c2)c(C(C)(C)CC)c1	3%	32µM*	-1%	?
C=CCn1c(CCC(=O)O)ccc1-c1ccccc1	45µM*	.	-4%	5%
